# About 79,000 compounds went through this panel and 15% of them were active in at least one assay; those are over-represented in the sample as a whole. Activity calls are given as the source filed them. Cut-off read from the data, not from the text of the source: active = growth inhibition above about 70%; inactive = the rest.
# Experiment: NCI Yeast Anticancer Drug Screen. Data for the sgs1 mgt1 strain (AID 161);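 note: 0% = growth of cultures given vehicle only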
# Details: S. cerevisiae sgs1 mgt1 strain, at 50.0 µM, hits give high values
# How it was run: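 Read-out: growth inhibition vs vehicle controls. Cells: mutant yeast strain deficient in DNA damage repair.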
row,SMILES,growth inhibition
1,N#Cc1c(C#N)c(-c2cccc([N+](=O)[O-])c2)n(-c2ccccc2)c1N,-35.6% (inactive)
2,Nc1ncnc(N)c1NC(=O)CCCCc1ccccc1,-13.2% (inactive)
3,CC1=C2CC[C@@]3(C)C(=CCC3O)C2(C)CCC1=O (stereo not given in full),-7.5% (inactive)
4,O=C1c2ccccc2-c2nc3cc4ccccc4cc3nc21,22.5% (inactive)
5,CCC(CC)C(=O)OCCOc1ccccc1,3.95% (inactive)
6,CN1CCN(C(=O)Nc2ccc(N=Nc3ccccc3)cc2)CC1,6.1% (inactive)
7,Cc1cc2c(cc1C)NS(=O)(=O)N2,7.25% (inactive)
8,CC(C)/C=C\C(=O)CC(C)C,9.35% (inactive)
9,CC(C)=NOC(=O)Nc1cccc2c1OCO2,-12% (inactive)
10,CC(C)NC(=O)Nc1cccc(Cl)c1,17.7% (inactive)
11,CN=C(c1ccccc1)N(O)c1ccccc1,-8.15% (inactive)
12,C=CC(=O)NC1CCCCC1,-19.8% (inactive)
13,O=c1c2c(-c3ccccc3)c3ccccc3nc2cnn1-c1ccccc1,-18.4% (inactive)
14,CC(C)CN(CC(C)C)C(=O)C1CCCC[C@@H]1C(=O)O (stereo not given in full),5.8% (inactive)
15,C=CCOC(=O)Nc1ccc(C)c(NC(=O)OCC=C)c1,-9.1% (inactive)
16,CCOP(=O)(OCC)C(Cc1ccc(OC)c(OC)c1)N=C(c1ccccc1)c1ccccc1 (stereo not given),-12.2% (inactive)
17,c1ccc(-c2ccccc2N=C2N=NN=N2)cc1,2.2% (inactive)
18,S=C1c2cc(Cl)ccc2NC(=NC2CCCC2)C2CSCN12 (stereo not given),51.5% (inactive)
19,CCOC(=O)/C(C#N)=C/Nc1c(C)n(C)n(-c2ccccc2)c1=O,6.75% (inactive)
20,CC(=O)N/N=C/c1ccc([N+](=O)[O-])s1,33.3% (inactive)

row,SMILES,growth inhibition
1,O=C(O)C(=O)Cc1ccc(Br)cc1[N+](=O)[O-],1.8% (inactive)
2,CC(C)C(=O)Nc1nc2c(ncn2C2OC(CO)C(O)C2O)c(=O)[nH]1 (stereo not given),-22.3% (inactive)
3,CC(SC(=S)N1CCOCC1)C(=O)O (stereo not given),-1.6% (inactive)
4,O=C(Nc1ccc([N+](=O)[O-])cc1)c1cc(N2CCOCC2)ccn1,21.6% (inactive)
5,N#C/C(=C\c1ccccc1)c1cccc(Cl)c1,-13.3% (inactive)
6,Cc1ccc(S(=O)(=O)OC2CCCCCCCCCCC2=O)cc1 (stereo not given),-7.1% (inactive)
7,CCOC(=O)CN=NNc1ccccc1C(C)=O,10.9% (inactive)
8,COc1ccc(NC(=S)NN=C(C)c2cccc(C(C)=NNC(=S)Nc3ccc(OC)cc3)n2)cc1,5.15% (inactive)
9,O=P(c1ccccc1)(c1ccccc1)C(O)c1cccs1 (stereo not given),17.6% (inactive)
10,CCOc1ncc(C(O)c2ccco2)c(OCC)n1 (stereo not given),5.7% (inactive)
11,N#C/C(=N/Nc1nc[nH]c1C(N)=O)C(=O)Nc1ccccc1,16.6% (inactive)
12,CSC(SC)=C(C(=O)c1ccc(Cl)cc1)n1c(=O)sc2cc(Br)ccc21,6.25% (inactive)
13,O=C(Nc1nc2ncn(CCI)c2c(=O)[nH]1)c1ccccc1,6.1% (inactive)
14,O=C(C[n+]1cccc(Cl)c1)c1cccc([N+](=O)[O-])c1,-9.25% (inactive)
15,NC(=O)COc1c(Br)cc(Br)cc1Br,-12.1% (inactive)
16,Cc1cc(C)cc(C(=O)OC2CCCC2)c1,-3.85% (inactive)
17,O=C1Nc2ncnc(Cl)c2Cc2ccccc21,-0.75% (inactive)
18,C/C(CC(=O)N1CCCCC1)=N\NC(N)=S,-18.9% (inactive)
19,COc1ccc(/C=C2/CCOC2=O)cc1,11.4% (inactive)
20,Cn1c(C2CCc3cc(O)ccc3C2)cccc1=O (stereo not given),-4.25% (inactive)

# Experiment: NCI Yeast Anticancer Drug Screen. Data for the cln2 rad14 strain (AID 165);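 note: 0% = growth equal to vehicle treated cultures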
# Details: S. cerevisiae cln2 rad14 strain, at 50.0 µM, hits give high values
# How it was run: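 cln2 rad14 yeast strain; compound exposure; growth inhibition read vs vehicle controls.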
row,SMILES,growth inhibition
1,N#Cc1c(C#N)c(-c2cccc([N+](=O)[O-])c2)n(-c2ccccc2)c1N,2.15% (inactive)
2,Nc1ncnc(N)c1NC(=O)CCCCc1ccccc1,4.8% (inactive)
3,CC1=C2CC[C@@]3(C)C(=CCC3O)C2(C)CCC1=O (stereo not given in full),-34% (inactive)
4,O=C1c2ccccc2-c2nc3cc4ccccc4cc3nc21,5.85% (inactive)
5,CCC(CC)C(=O)OCCOc1ccccc1,-20.2% (inactive)
6,CN1CCN(C(=O)Nc2ccc(N=Nc3ccccc3)cc2)CC1,-29.5% (inactive)
7,Cc1cc2c(cc1C)NS(=O)(=O)N2,-21.7% (inactive)
8,CC(C)/C=C\C(=O)CC(C)C,5.9% (inactive)
9,CC(C)=NOC(=O)Nc1cccc2c1OCO2,-14.8% (inactive)
10,CC(C)NC(=O)Nc1cccc(Cl)c1,-18.8% (inactive)
11,CN=C(c1ccccc1)N(O)c1ccccc1,-10.1% (inactive)
12,C=CC(=O)NC1CCCCC1,-8.9% (inactive)
13,O=c1c2c(-c3ccccc3)c3ccccc3nc2cnn1-c1ccccc1,-18.4% (inactive)
14,CC(C)CN(CC(C)C)C(=O)C1CCCC[C@@H]1C(=O)O (stereo not given in full),18.7% (inactive)
15,C=CCOC(=O)Nc1ccc(C)c(NC(=O)OCC=C)c1,-25.5% (inactive)
16,CCOP(=O)(OCC)C(Cc1ccc(OC)c(OC)c1)N=C(c1ccccc1)c1ccccc1 (stereo not given),-13.3% (inactive)
17,c1ccc(-c2ccccc2N=C2N=NN=N2)cc1,-16.4% (inactive)
18,S=C1c2cc(Cl)ccc2NC(=NC2CCCC2)C2CSCN12 (stereo not given),-3.25% (inactive)
19,CCOC(=O)/C(C#N)=C/Nc1c(C)n(C)n(-c2ccccc2)c1=O,16.4% (inactive)
20,CC(=O)N/N=C/c1ccc([N+](=O)[O-])s1,-11.8% (inactive)

row,SMILES,growth inhibition
1,O=C(O)C(=O)Cc1ccc(Br)cc1[N+](=O)[O-],-3% (inactive)
2,CC(C)C(=O)Nc1nc2c(ncn2C2OC(CO)C(O)C2O)c(=O)[nH]1 (stereo not given),8.15% (inactive)
3,CC(SC(=S)N1CCOCC1)C(=O)O (stereo not given),-4.8% (inactive)
4,O=C(Nc1ccc([N+](=O)[O-])cc1)c1cc(N2CCOCC2)ccn1,15.6% (inactive)
5,N#C/C(=C\c1ccccc1)c1cccc(Cl)c1,-97.1% (inactive)
6,Cc1ccc(S(=O)(=O)OC2CCCCCCCCCCC2=O)cc1 (stereo not given),-11.9% (inactive)
7,CCOC(=O)CN=NNc1ccccc1C(C)=O,-3.3% (inactive)
8,COc1ccc(NC(=S)NN=C(C)c2cccc(C(C)=NNC(=S)Nc3ccc(OC)cc3)n2)cc1,-15.7% (inactive)
9,O=P(c1ccccc1)(c1ccccc1)C(O)c1cccs1 (stereo not given),15.5% (inactive)
10,CCOc1ncc(C(O)c2ccco2)c(OCC)n1 (stereo not given),-47.8% (inactive)
11,N#C/C(=N/Nc1nc[nH]c1C(N)=O)C(=O)Nc1ccccc1,-0.1% (inactive)
12,CSC(SC)=C(C(=O)c1ccc(Cl)cc1)n1c(=O)sc2cc(Br)ccc21,0.25% (inactive)
13,O=C(Nc1nc2ncn(CCI)c2c(=O)[nH]1)c1ccccc1,-1.4% (inactive)
14,O=C(C[n+]1cccc(Cl)c1)c1cccc([N+](=O)[O-])c1,-3.8% (inactive)
15,NC(=O)COc1c(Br)cc(Br)cc1Br,-3.75% (inactive)
16,Cc1cc(C)cc(C(=O)OC2CCCC2)c1,4.5% (inactive)
17,O=C1Nc2ncnc(Cl)c2Cc2ccccc21,-12.9% (inactive)
18,C/C(CC(=O)N1CCCCC1)=N\NC(N)=S,-10.5% (inactive)
19,COc1ccc(/C=C2/CCOC2=O)cc1,-9.3% (inactive)
20,Cn1c(C2CCc3cc(O)ccc3C2)cccc1=O (stereo not given),-19.6% (inactive)
